Test results: PubChem BioAssay (NCI)
“And” between values parts separate entries of the source, which are not always exact repeats. Identical values can stand only once. Compounds without any hit were thinned out: in the full panel of roughly 83,000, 20% have a hit.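 Each cell line was grown in a 96-well plate and treated with one concentration of compound for 48 hours. Values below 10 were considered active.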 The source made the active and inactive calls.

Test system: HL-60(TB) leukemia
Test: NCI-60 one-dose screen, 48 h (100 = growth as untreated, 0 = no growth, -100 = all killed)
Conditions: 10 µM unless noted

Structure (SMILES) | growth
Oc1ccc(N=Nc2ccc(Br)cc2)c(O)c1 | -21.8% (active)
CCC(C(=O)[C@@H](C)[C@@H](O)[C@H](C)[C@@H]1O[C@@H]([C@@H](CC)C(=O)ONC(=O)c2ccccc2)CC[C@@H]1C)[C@H]1O[C@]2(C=CC(=O)[C@]3(CC[C@@](C)([C@H]4CC[C@](O)(CC)[C@H](C)O4)O3)O2)[C@H](C)C[C@@H]1C (stereo not given in full) | -63.9% (active)
CCOC(=O)c1sc(NS(=O)(=O)c2ccccc2)nc1C | 153% (inactive)
CNC(=O)c1cc(Oc2ccc(NC(=O)Nc3ccc(Cl)c(OC(C)C)c3)c(F)c2)ccn1 | 59.6% (inactive)
COc1cc(C)c(C2C(C#N)=C(N)Oc3n[nH]c(-c4cccs4)c32)cc1C(C)C (stereo not given) | 66.2% (inactive)
Fc1ccc2c(c1)c(-c1nc(-c3c[nH]c4ncccc34)cs1)cn2CCCN1CCCCC1 | 24.2% (inactive)
CCOC(=O)c1cn2ncnc(Oc3ccc(NC(=O)NCCN4CCOCC4)c(Cl)c3)c2c1C | 101% (inactive)
COc1ccc(C2CC(c3cccs3)=NN2c2ccc(S(=O)(=O)NC(=O)Nc3ccc(C)cc3)cc2)cc1 (stereo not given) | 126% (inactive)
COC(=O)c1cc(=O)nc(N/N=C/c2ccccc2O)s1 | 87.3% (inactive)
COc1cc(OC)cc(-c2n[nH]nc2-c2ccc3c(c2)OCO3)c1 | 8.65% (active)
COc1ccc(CCN2C(=O)CCC3=C2CCCC3=O)cc1OC | 107% (inactive)
COc1cc(/C=C/c2ccccc2)cc(OC)c1 | 96.2% (inactive)
O=C(OCc1ccc2cccc(O)c2n1)N1CCN(C(=O)c2cc3cc(F)ccc3[nH]2)CC1 | -35.8% (active)
COc1ccc(/C=C(\C#N)c2ccccc2)cc1 | 95.8% (inactive)
CCN(CC)CCOC(=O)c1cccnc1 | 101% (inactive)
CC(=O)c1ccc2c(c1)c1ccccc1n2C | 84.1% (inactive)
O=C1c2cccc3cccc(c23)C(=O)N1CC#Cc1ccc2c3c(cccc13)C(=O)N(CCO)C2=O | 112% (inactive)
COc1ccc(-c2nc3cc(C(=O)NCc4ccccc4)ccc3n2C2CCCCC2)cc1 | 71.1% (inactive)
CC(=O)Nc1nc(C)c(C(=O)NNC=O)s1 | 104% (inactive)
COc1ccccc1Nc1nc2c(s1)C1=CC[C@H]3[C@@H]4CC[C@H]([C@H](C)CCCC(C)C)[C@@]4(C)CC[C@@H]3[C@@]1(C)CC2 | 102% (inactive)

Structure (SMILES) | growth
CC(C)N=c1cc2n(-c3ccc(Cl)cc3)c3ccccc3nc-2cc1Nc1ccc(Cl)cc1 | -6.14% (active) and -2.06% (active) and -36.3% (active)
CC(C)(C)n1cc(-c2ccnc(NCCCNS(=O)(=O)c3ccccc3)c2)c(-c2ccccc2)n1 | 38.5% (inactive)
CC(=O)c1c(O)cc2c3c1OC(C)(C)C1CCC(C)(CC31)O2 (stereo not given) | 89.2% (inactive)
O=C1C=C(Nc2ccccc2)c2ccccc2C1=O | 79.5% (inactive) and 101% (inactive)
COc1cc2nc3c(=O)n(-c4ccc(C#N)cc4)cnn3c(=O)c2cc1OC | 92.1% (inactive)
O=C1/C(=C/c2ccc(Cl)cc2)COc2ccc(O)cc21 | -11.3% (active)
C=C(C)[C@@H]1CC[C@]2(C(=O)N[C@H](CO)Cc3ccccc3)CC[C@]3(C)[C@H](CC[C@@H]4[C@@]5(C)CCCNC(C)(C)[C@@H]5CC[C@]43C)[C@@H]12 | -73.3% (active)
CN(C)C(C(N)=O)c1ccc(Cl)cc1 (stereo not given) | 89.6% (inactive)
COc1ccc(C2NCCc3c2[nH]c2ccccc32)cc1CN1CCN(c2ccc(F)cc2)CC1 (stereo not given) | 24.7% (inactive)
CCOC(=O)[C@]1(Br)CC[C@@]1(Br)C(=O)OCC | 47.7% (inactive)
NC(=S)N/N=C/Cc1ccccc1 | 47.2% (inactive)
O=C(O)CN(CCN(CC(=O)O)CC(=O)O)CCN(CC(=O)O)CC(=O)O | -51.1% (active) and 109% (inactive) and 94.7% (inactive)
CC(=O)c1cc2c(N)c(C(=O)Nc3cncc4ccccc34)sc2nc1C | 91.6% (inactive)
CCOC(=O)c1[nH]c(C)c(C(=O)OCc2ccccc2C#N)c1C | 86.6% (inactive)
O=C(NCCc1nccs1)c1cnc2c(S)cccc2c1 | 16.6% (inactive)
COc1ccc(S(=O)(=O)c2ccc(F)cc2)cc1 | 105% (inactive)
COc1cc(-c2n/c(=C\c3c(O)[nH]c4ccc(Cl)cc34)cc3c2=Nc2ccccc2-3)ccc1F | 96.6% (inactive)
COc1ccc2c(c1)sc1nc(-c3ccccc3)c(-c3ccc(O)c(OC)c3)n12 | 44.2% (inactive)
CNc1cc2nc3cc(NC)c(C)cc3cc2cc1C | 18.9% (inactive)
CCC(C)NC(=O)c1ccccc1C (stereo not given) | 111% (inactive)
